This excerpt belongs to a sample that is enriched for hits.
TbREL1 primary: TbREL1 RNA ligase inhibitors, primary screen, biochemical, FRET fluorescence | TbREL1 RNA ligation | hit rate 0.49% among 89,000 | RNA-editing ligase 1, mitochondrial (Trypanosoma brucei brucei), P86926 | inhibition, % at 9.66 µM;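 active means inhibition above the mean inhibition across all screened compounds plus 3 SD, cut at about 11% in these data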;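 further: 0% = plate median of test wells and 100% = NSC42067 control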
Target sequence (P86926 whole entry, looked up): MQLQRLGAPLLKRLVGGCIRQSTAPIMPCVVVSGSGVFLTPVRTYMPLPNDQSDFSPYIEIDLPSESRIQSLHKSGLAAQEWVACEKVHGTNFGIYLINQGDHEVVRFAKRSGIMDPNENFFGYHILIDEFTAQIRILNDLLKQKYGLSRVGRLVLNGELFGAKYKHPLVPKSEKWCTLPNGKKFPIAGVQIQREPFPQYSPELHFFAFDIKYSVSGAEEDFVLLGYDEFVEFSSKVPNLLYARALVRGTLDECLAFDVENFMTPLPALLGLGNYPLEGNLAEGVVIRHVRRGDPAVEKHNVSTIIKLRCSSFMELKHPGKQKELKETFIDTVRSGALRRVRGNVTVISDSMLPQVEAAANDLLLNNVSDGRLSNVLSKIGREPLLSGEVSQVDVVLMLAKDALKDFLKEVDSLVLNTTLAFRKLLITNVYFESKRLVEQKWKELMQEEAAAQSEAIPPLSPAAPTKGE
TbREL1 confirm: TbREL1 RNA ligase inhibitors, confirmation, biochemical, FRET fluorescence, triplicate. TbREL1 RNA ligation. shares compounds with TbREL1 primary. hit rate 37% among 390. inhibition, % at 9.66 µM;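 active means mean inhibition across replicates above a set limit taken from the earlier primary screen, cut at about 11% in these data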;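 further: 0% = REL1 with substrate and DMSO and 100% = REL1 plus control inhibitor NSC42067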
Starred values were filed as active, the others as inactive; ! = not active in a repeat.

How did O=C(COC(=O)c1n[nH]c2ccccc12)NCCc1ccc(Cl)cc1 do in these assays?
TbREL1 primary: 0

How did CCOc1cccc(=O)c2c(C)n(-c3ccc(C(=O)O)cc3)c(C)c12 do in these assays?
TbREL1 primary: 46*; TbREL1 confirm: 11*

What do the screens show for `CS(=O)(=O)Nc1ccc(S(=O)(=O)NCCc2ccccc2)cc1`?
TbREL1 primary: 2

What do the screens show for `CC1CCN(C(=O)COc2ccc(S(=O)(=O)N3CCCC3)cc2)CC1`?
TbREL1 primary: -2

How did O=C(N/N=C/c1ccc(OC(=O)c2ccccc2Cl)cc1)c1cc(O)cc(O)c1 do in these assays?
TbREL1 primary: 12*; TbREL1 confirm: 19*

What do the screens show for `O=C(NCCc1ccc(F)cc1)c1ccc(Sc2ccccc2Cl)c([N+](=O)[O-])c1`?
TbREL1 primary: 8

What do the screens show for `COc1ccc(S(=O)(=O)NC(C)C(=O)Nc2ccc3c(c2)OCCO3)cc1OC` (stereo not drawn)?
TbREL1 primary: -3

Results for COc1cccc2cc(C(C)N(CCCN3CCOCC3)C(=S)Nc3cccc(C)c3)oc12 (stereo not drawn) ?
TbREL1 primary: -4

Results for O=C(c1ccccc1OCc1ccccc1)N(Cc1ccccn1)CC1CCCO1 (stereo not drawn) ?
TbREL1 primary: -2

What do the screens show for `Cc1ccc(S(=O)(=O)c2cc(Nc3ccccc3)ccc2O)cc1`?
TbREL1 primary: 3

How did O=C1c2ccccc2C(=O)N1CCOc1ccccc1 do in these assays?
TbREL1 primary: 0

What do the screens show for `Cc1ccc2nc(N(CCCN(C)C)C(=O)c3ccc(S(=O)(=O)N4CCc5ccccc5C4)cc3)sc2c1`?
TbREL1 primary: 0

What do the screens show for `O=c1c2cc3cc4c(cc3nc2ncn1CCc1ccccc1)OCO4`?
TbREL1 primary: 15*; TbREL1 confirm: 2

What do the screens show for `CCN1C(=O)N[C@@H](c2cccc(C(F)(F)F)c2)C(C(=O)OC)=C1C`?
TbREL1 primary: 1

How did CCCCn1nc(C(=O)N2CCN(S(=O)(=O)c3ccccc3)CC2)c2ccccc2c1=O do in these assays?
TbREL1 primary: 4

How did CC1(C)CC(NC(=O)c2ccc(-c3ccc([N+](=O)[O-])cc3)o2)CC(C)(C)N1 do in these assays?
TbREL1 primary: 12*; TbREL1 confirm: 4

How did O=C1/C(=C\c2ccco2)SC(=S)N1c1ccccc1 do in these assays?
TbREL1 primary: 9

Results for CC(=O)/C(N=Nc1ccc(C(=O)O)cc1[N+](=O)[O-])=C(\C)O ?
TbREL1 primary: 12*; TbREL1 confirm: 8

Results for COc1ccccc1N1C(=O)CC(Sc2ncccc2C(=O)O)C1=O (stereo not drawn) ?
TbREL1 primary: 4

Results for COc1cc(/C=N/NC(=O)c2cc(-c3ccco3)nc3ccccc23)cc(OC)c1O ?
TbREL1 primary: -3

How did C[c-]1[c-](C)[c-](C)[c-](C)[c-]1C.[Fe].c1cc2nccc(N3CCCC3)[c-]2c1 (stereo not drawn) do in these assays?
TbREL1 primary: 14*; TbREL1 confirm: 16*!

How did O=C(Nc1ccc(Cl)cc1)C(Cl)C(=O)c1ccccc1 (stereo not drawn) do in these assays?
TbREL1 primary: 12*; TbREL1 confirm: 8

Results for COc1ccc(CCNC(=O)C2CCCN(Cc3nc(-c4ccccc4C)oc3C)C2)cc1OC (stereo not drawn) ?
TbREL1 primary: -1

Results for Oc1ccc(CNc2ccc(C(F)(F)F)cc2F)c2cccnc12 ?
TbREL1 primary: 13*; TbREL1 confirm: -3

How did CN1CCN(/N=C/c2c3ccccc3c(Cl)c3ccccc23)CC1 do in these assays?
TbREL1 primary: 4

How did CCc1ccc(NC(=O)c2cc(C(C)C)on2)cc1 do in these assays?
TbREL1 primary: 5

Results for CCc1ccccc1NC(=O)/C(=C/c1ccco1)c1ccccc1 ?
TbREL1 primary: 2

How did CCOc1ccccc1CNCc1ccc(C(=O)O)cc1 do in these assays?
TbREL1 primary: 1

How did CCCCNCc1cc(Br)c(OCC(=O)NCc2ccccc2)c(OC)c1 do in these assays?
TbREL1 primary: 3

What do the screens show for `O=C(c1ccccc1)c1ccc(N2CCOCC2)cc1`?
TbREL1 primary: 1

How did O=C(COC(=O)C1CCN(S(=O)(=O)c2c(Cl)cccc2Cl)CC1)NCc1ccco1 do in these assays?
TbREL1 primary: 1

How did CCC1(CC)C(=O)C2=C3C1[C@H](C(=O)OC)C=C(C(=O)OC)C[C@H]3[C@H]1C(=O)N(CC(=O)OC)C(=O)[C@H]1[C@H]2C (stereo partly drawn) do in these assays?
TbREL1 primary: -1

Results for O=C(O)c1ccc(N2C(=O)CSC2=S)cc1 ?
TbREL1 primary: 3

What do the screens show for `O=C(NCc1cc(C(F)(F)F)ccc1Cl)c1cccc2c1C(=O)c1ccc(N3CCOCC3)cc1S2(=O)=O`?
TbREL1 primary: 0

Results for COC(=O)C1=C(C)N(Cc2cccc(C(F)(F)F)c2)C(=NCc2ccc(OC)cc2)NC1c1ccc(F)cc1 (stereo not drawn) ?
TbREL1 primary: 12*; TbREL1 confirm: 14*

How did c1ccc(-c2ccc(C3=Nn4c(nnc4-c4ccccc4)SC3)cc2)cc1 do in these assays?
TbREL1 primary: 0

How did Cn1c(N)c(C(=O)CSc2nnc(-c3c[nH]c4ccccc34)n2C2CC2)c(=O)[nH]c1=O do in these assays?
TbREL1 primary: 15*; TbREL1 confirm: 7

What do the screens show for `COC(=O)c1ccc2nc(-c3ccc(C)cc3)c(Cc3cccc(F)c3)n2c1`?
TbREL1 primary: 7

Results for CCOC(=O)N1CCN(S(=O)(=O)CCNC(=O)c2ccc(OC)cc2)CC1 ?
TbREL1 primary: 0

What do the screens show for `CCOC(=O)c1cc2c(C)n(-c3ccc(N(C)C)cc3)c(C)c2cc(C(=O)OCC)c1=O`?
TbREL1 primary: -1

Results for O=S(=O)(c1ccc2c(c1)OCCO2)N1C[C@@H]2C[C@H]1CN2S(=O)(=O)c1c(F)cccc1F ?
TbREL1 primary: -1

How did CC(C)c1cc(C(=O)O)c2ccccc2n1 do in these assays?
TbREL1 primary: 13*; TbREL1 confirm: 9

Results for Cc1cc(C)cc(S(=O)(=O)Cc2noc(C(=O)NCc3ccccc3)c2C(=O)NCc2ccccc2)c1 ?
TbREL1 primary: 1

How did CC(C)C(OC(=O)c1ccco1)C(=O)NCc1cccs1 (stereo not drawn) do in these assays?
TbREL1 primary: 0

What do the screens show for `Cc1cc(C)c[n+](CC(=O)c2ccccc2)c1`?
TbREL1 primary: 1

Results for NS(=O)(=O)c1ccc(NC(=O)c2cccc(N3C(=O)c4ccccc4C3=O)c2)cc1 ?
TbREL1 primary: 12*; TbREL1 confirm: 23*

How did Oc1ccc(CNc2ccccc2Br)c2cccnc12 do in these assays?
TbREL1 primary: 14*; TbREL1 confirm: -1

What do the screens show for `O=C(Nc1ccc(F)c(Cl)c1)Nc1nnc([C@H]2C[C@H](O)[C@@H](CO)O2)s1`?
TbREL1 primary: 1

Results for Cc1ccc(NC(=O)NNC(=O)c2cc3ccccc3cc2O)c(C)c1 ?
TbREL1 primary: -6

How did CCCCNc1c(-c2ccc(F)cc2)nc2nc(C)cc(C)n12 do in these assays?
TbREL1 primary: -2

Bioassay records as filed in PubChem BioAssay.
